Experimental data from PubChem BioAssay (NCATS).
Inconclusive results are not listed. Entries that show only a call come without a potency. Active and inactive are the calls of the source. The call rests on the fitted dose curve; in most records, active means well fitted curve in the direction sought with a large enough effect; inconclusive means small, poorly fitted or top-dose-only effect, or another doubt; inactive means no such curve, though single readings can be large; an effect the other way counts as inactive or inconclusive.

Experiments:
[1] = target: Aldehyde dehydrogenase, mitochondrial (Homo sapiens) (UniProt P05091); experiment: qHTS for Inhibitors of the Aldehyde Dehydrogenase Family (ALDH2) Primary screen (AID 2061308); further: nearly all actives have a fitted effect of over 55% in size
[2] = target: Retinaldehyde dehydrogenase 3 (Homo sapiens) (UniProt P47895); experiment: qHTS for Inhibitors of the Aldehyde Dehydrogenase Family (ALDH1A3) Primary screen (AID 2061315)

| SMILES | Potency [1] | Potency [2] |
| --- | --- | --- |
| O=S1(=O)N=C(Oc2ccc(-c3ccccc3)cc2)c2ccccc21 | inactive | inactive |
| CN1C(=O)NC(c2ccccc2Cl)C2=C1CCCC2=O (centres undefined) | inactive | inactive |
| CC1(C)CC(C(=O)Nc2ccc([S+](=O)([O-])Nc3nccs3)cc2)C1 | inactive | inactive |
| CO[C@H]1C[C@@H]2CC[C@@H](C)[C@@](O)(O2)C(=O)C(=O)N2CCCC[C@H]2C(=O)O[C@H]([C@@H](C)C[C@@H]2CC[C@@H](O)[C@H](OC)C2)CC(=O)[C@H](C)/C=C(\C)[C@@H](O)[C@@H](OC)C(=O)[C@H](C)C[C@H](C)/C=C/C=C/C=C/1C | inactive | inactive |
| CCCn1c(-c2ccc(F)cc2)nc2c(NCCCCN(C)C)nc(C)nc21 | inactive | inactive |
| Cc1ccc(S(=O)(=O)Nc2ccccc2C(=O)Nc2nc(-c3ccccc3)c(C)s2)cc1 | inactive | inactive |
| C/C=C(\C)C(=O)OC1C[C@@]2(COC(C)=O)O[C@H]2/C=C\[C@@]2(C)O[C@@H]2[C@H]2OC(=O)C(COC(C)=O)=C12 (some centres undefined) | inactive | inactive |
| COc1ccc(OC)c(-c2nnc3n2N=C(c2ccc(OC)c(OC4CCCC4)c2)CS3)c1 | inactive | inactive |
| Cc1ccc(N2CCC(CNc3nc(-c4ccccc4C(C)C)ncc3C)CC2)cn1 | inactive | inactive |
| C=CC(C)(C)c1[nH]c2ccccc2c1C[C@@H]1NC(=O)[C@H](C)NC1=O | inactive | inactive |
| COc1cc(OC)c(C(CC(=O)N2CC(C)CC(C)C2)c2ccc3c(c2)OCO3)c(OCC(N)=O)c1 (centres undefined) | inactive | inactive |
| O=c1ccc2ccc(OCCCCN3CCN(c4cccc5sccc45)CC3)cc2[nH]1 | inactive | inactive |
| Cc1nnc(-c2cnn(C)c2N)n1Cc1cncn1C | inactive | inactive |
| O=C1CCc2cc(S(=O)(=O)Nc3ccc4ncccc4c3)ccc2N1 | inactive | inactive |
| NC(=O)C1CCN(c2nc(-c3ccccc3Br)cs2)CC1 | inactive | inactive |
| Cc1cnc(-c2ccccc2C(C)C)nc1NCc1cccs1 | inactive | inactive |
| Cc1ccc(OCCn2c(CCNC(=O)c3ccccc3Br)nc3ccccc32)cc1 | inactive | inactive |
| Cc1cc2c(s1)c1cnn(Cc3c(Cl)cccc3Br)c(=O)c1n2C | inactive | inactive |
| COc1ccc(NS(=O)(=O)c2ccccc2C(=O)O)cc1 | inactive | inactive |

| SMILES | Potency [1] | Potency [2] |
| --- | --- | --- |
| O=C(O)CCCCCNC(=O)CSc1nnc(-c2ccc([S+](=O)([O-])N3CCCC3)cc2)n1-c1ccccc1 | inactive | inactive |
| C=C(C)c1cc2c(s1)c1cnn(Cc3ccccc3F)c(=O)c1n2C | inactive | inactive |
| CC(C)C(OC(=O)CNC(=O)c1ccccc1)C(=O)Nc1cc(C(F)(F)F)ccc1Cl (centres undefined) | inactive | inactive |
| Cc1cccc(CNc2ccnc(-c3ccc(C(F)(F)F)cc3)n2)c1 | inactive | inactive |
| O=C(Nc1nc(-c2ccccc2)cs1)c1ccncc1NS(=O)(=O)c1cccc2cccnc12 | inactive | inactive |
| Cc1ccc(OCCn2c(CCNC(=O)c3cc(N)ccc3N)nc3ccccc32)cc1 | inactive | inactive |
| Cc1cc(NS(=O)(=O)c2ccc(NC(=O)Cc3ccc(Cl)cc3Cl)cc2)no1 | inactive | inactive |
| C=CCc1cc(F)c(S(=O)(=O)N2CCN(S(=O)(=O)c3ccc4c(c3)OCCO4)CC2)cc1F | inactive | inactive |
| O=S(=O)(Nc1nccs1)c1ccc(NCc2ccc(Cl)cc2O)cc1 | inactive | inactive |
| Cc1cc2c(s1)c1cnn(Cc3c(C)cc(F)cc3C)c(=O)c1n2C | inactive | inactive |
| COc1ccc2cc3c(NC(=O)c4ccco4)nn(C)c3nc2c1 | inactive | inactive |
| COc1ccc(-c2nnc3n2N=C(c2ccccc2OC)CS3)c(OC)c1 | inactive | inactive |
| O=C(O)c1ccc2c(c1)C(=O)N([C@@H](Cc1ccc(O)cc1)C(=O)O)C2=O | inactive | inactive |
| FC(F)(F)c1ccccc1-c1nc(NCC23CC4CC(CC(C4)C2)C3)c2ccccc2n1 | inactive | inactive |
| COc1ccc(-c2nc3ccccc3s2)cc1OC | inactive | inactive |
| CCNC(=O)c1ccc(-c2ccc3ncnc(NCC4CCCO4)c3c2)o1 (centres undefined) | inactive | inactive |
| COc1ccc(C(=O)Nc2ccc(-c3nc4ccccc4[nH]3)cc2)cc1F | inactive | inactive |
| CC(=O)c1ccc(N2CCN(S(=O)(=O)c3ccc(N4CCCC4=O)cc3)CC2)cc1 | inactive | inactive |
